Measured values: PubChem BioAssay (Tox21)
Results filed as inconclusive are left out. Calls of active or inactive are those of the source. Unless noted, calls come from the whole dose curve; as a rule, active = well fitted curve in the direction sought with a large enough effect in the repeat runs; inconclusive = weak or mixed curves; inactive = no such curve, though single readings can be large; an effect the other way counts as inactive or inconclusive.

How the values were obtained:
[1] = qHTS assay to test for compound auto fluorescence at 535 nm (green) in HEK293 cells (AID 720680); details: green autofluorescence 485/535 nm; series mostly up to 91.3 µM
[2] = qHTS assay to test for compound auto fluorescence at 460 nm (blue) in HEK293 cell free culture (AID 720681); details: cell-free medium, autofluorescence 405/460 nm (blue); series mostly up to 91.3 µM
Summary of the method: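 Compounds were added to cell-free DMEM with 10% FBS and fluorescence read directly. The blue channel used 405 nm excitation and 460 nm emission, with triamterene as the reference fluorophore.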

[3] = qHTS assay to test for compound auto fluorescence at 535 nm (green) in HEK293 cell free culture (AID 720682); details: cell-free medium, green autofluorescence 485/535 nm, stronger effect = higher value; series mostly up to 91.3 µM
Summary of the method: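 Read-out: 485/535 nm fluorescence intensity, calibrated against fluorescein. Medium only (DMEM + 10% FBS, no cells); test compound or DMSO vehicle added by pintool before plate reading.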

[4] = qHTS assay to test for compound auto fluorescence at 590 nm (red) in HEK293 cell free culture (AID 720683); details: cell-free medium autofluorescence, Ex540/Em590 red; series mostly up to 91.3 µM
Summary of the method: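 Cell-free wells of DMEM with 10% FBS received compound, and intrinsic fluorescence was read at excitation/emission 540/590 nm. Values expressed as equivalence to Rose Bengal sodium.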

[5] = qHTS assay to test for compound auto fluorescence at 590 nm (red) in HepG2 cell free culture (AID 720684); details: cell-free medium autofluorescence, red 540/590 nm; series mostly up to 91.3 µM
Summary of the method: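 Rose Bengal sodium served as the reference for red signal. Test compounds were dispensed into serum-containing MEM (10% FBS) without cells, and plates were read at 540/590 nm.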

[6] = qHTS assay to test for compound auto fluorescence at 460 nm (blue) in HepG2 cell free culture (AID 720685); details: Cell-free culture medium, blue autofluorescence 405/460 nm; series mostly up to 91.3 µM
Summary of the method: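 Cell-free plates of MEM plus 10% FBS received 23 nL compound or DMSO vehicle; blue-channel (405/460 nm) intensity scored against triamterene as reference fluorophore.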

[7] = qHTS assay to test for compound auto fluorescence at 460 nm (blue) in HepG2 cells (AID 720687); details: autofluorescence 405/460 nm, 1 h; series mostly up to 91.3 µM
Summary of the method: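 HepG2 cells in MEM with 10% FBS, attached overnight at 37 C, were exposed to compound or DMSO for 1 hr at 37 C, 5% CO2. Blue fluorescence was read at 405/460 nm, with triamterene as reference fluorophore.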

[8] = target: Glucocorticoid receptor (Homo sapiens) (UniProt P04150); assay: qHTS assay to identify small molecule agonists of the glucocorticoid receptor (GR) signaling pathway (AID 720691; active = well fitted activation curve with a large enough effect in the signal ratio in the repeat runs, not every such curve was filed as active; the % refers to the signal ratio); details: GR-bla HeLa, beta-lactamase reporter ratio, 18 h; series mostly up to 62.4 µM
Chain of Glucocorticoid receptor (Homo sapiens) (P04150 whole entry, looked up): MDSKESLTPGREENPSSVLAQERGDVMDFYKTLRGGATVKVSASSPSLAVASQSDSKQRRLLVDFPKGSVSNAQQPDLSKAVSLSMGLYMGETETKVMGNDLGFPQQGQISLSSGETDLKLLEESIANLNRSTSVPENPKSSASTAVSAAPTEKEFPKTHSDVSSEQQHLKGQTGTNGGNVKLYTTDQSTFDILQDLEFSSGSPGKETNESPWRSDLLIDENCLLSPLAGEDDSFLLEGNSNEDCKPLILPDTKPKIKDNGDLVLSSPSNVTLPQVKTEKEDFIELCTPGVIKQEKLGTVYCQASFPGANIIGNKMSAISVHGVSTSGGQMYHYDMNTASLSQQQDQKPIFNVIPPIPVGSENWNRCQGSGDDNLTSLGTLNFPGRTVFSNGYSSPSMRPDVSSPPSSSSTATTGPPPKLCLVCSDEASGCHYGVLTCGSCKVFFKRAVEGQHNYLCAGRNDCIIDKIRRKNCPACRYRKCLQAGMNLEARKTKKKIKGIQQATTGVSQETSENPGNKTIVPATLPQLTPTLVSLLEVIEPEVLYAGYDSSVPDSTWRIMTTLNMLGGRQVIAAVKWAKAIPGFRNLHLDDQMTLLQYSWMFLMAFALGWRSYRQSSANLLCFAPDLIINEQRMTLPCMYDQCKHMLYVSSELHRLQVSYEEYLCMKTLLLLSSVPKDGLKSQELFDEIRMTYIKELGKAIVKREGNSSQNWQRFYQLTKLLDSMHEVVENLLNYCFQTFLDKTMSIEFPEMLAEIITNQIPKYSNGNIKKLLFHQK
Summary of the method: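 A HeLa cervical cancer line expressing GR and a glucocorticoid response element-driven beta-lactamase gene is treated with compounds for 18 h; LiveBLAzer B/G FRET substrate is then applied and fluorescence read.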

[9] = target: Glucocorticoid receptor (Homo sapiens) (UniProt P04150); assay: qHTS assay to identify small molecule antagonists of the glucocorticoid receptor (GR) signaling pathway (AID 720692; active = well fitted inhibition curve with a large enough effect in the signal ratio in the repeat runs, not every such curve was filed as active; the % refers to the signal ratio); details: GR-bla HeLa, beta-lactamase FRET ratio, dexamethasone-stimulated, 18 h; series mostly up to 58.5 µM
Summary of the method: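 GRE-bla HeLa line, dex-stimulated (5 nM final). Compound exposure 18 h, 37 C. Beta-lactamase FRET read after 2 h RT substrate.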

[10] = qHTS assay for identifying genotoxic compounds that show differential cytotoxicity against isogenic chicken DT40 cell lines with known DNA damage response pathways - wild type cell line (AID 743012); details: DT40 wild type chicken cells viability, CellTiter-Glo, 40 h; series mostly up to 68.4 µM; note: nearly all actives have a fitted effect of over 60% in size
Summary of the method: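 300 wt DT40 cells/well; cpd (DMSO) pintool-transferred after ~0.5 h at 37 C/5% CO2; 40 h incubation; CellTiter-Glo added, 30 min RT; luminescence read.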

[11] = qHTS assay for identifying genotoxic compounds that show differential cytotoxicity against isogenic chicken DT40 cell lines with known DNA damage response pathways - Rev3 mutant cell line (AID 743014); details: chicken DT40 Rev3-/- viability, CellTiter-Glo, 40 h; series mostly up to 68.4 µM; note: nearly all actives have a fitted effect of over 55% in size
[12] = qHTS assay for identifying genotoxic compounds that show differential cytotoxicity against isogenic chicken DT40 cell lines with known DNA damage response pathways - Rad54/Ku70 mutant cell line (AID 743015); details: DT40 Rad54/Ku70 mutant viability, CellTiter-Glo, 40 h; series mostly up to 66.8 µM; note: nearly all actives have a fitted effect of over 60% in size
[13] = qHTS assay to identify small molecule antagonists of the androgen receptor (AR) signaling pathway using the MDA cell line - cell viability counter screen (AID 743041; note: nearly all actives have a fitted effect of over 45% in size); details: MDA-kb2 viability, CellTiter-Fluor, 16 h, cells co-treated with R1881 androgen agonist; series mostly up to 70.3 µM
Summary of the method: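 Cytotoxicity counter screen: MDA-kb2 AR-luc cells, compound + R1881, 16 h, 37C, 0% CO2; CellTiter-Fluor added at 15.5 h, fluorescence read after 30 min.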

[14] = qHTS assay to identify small molecule antagonists of the glucocorticoid receptor (GR) signaling pathway - cell viability counter screen (AID 720693); details: GR-bla HeLa viability, CellTiter-Glo luminescence, 18 h, with 5 nM dexamethasone present; series mostly up to 58.5 µM; note: nearly all actives have a fitted effect of over 55% in size
[15] = qHTS assay to identify small molecule antagonists of the androgen receptor (AR) signaling pathway - cell viability counter screen (AID 743033; note: nearly all actives have a fitted effect of over 45% in size); details: AR-bla HEK293 viability, CellTiter-Glo luminescence, 16 h; series mostly up to 58.5 µM
[16] = target: Androgen receptor (Homo sapiens) (UniProt P10275); assay: qHTS assay to identify small molecule antagonists of the androgen receptor (AR) signaling pathway (AID 743035; active = well fitted inhibition curve with a large enough effect in the signal ratio in the repeat runs, not every such curve was filed as active; the % refers to the signal ratio); details: HEK293 AR-UAS-bla, R1881-stimulated, beta-lactamase FRET, 16 h; series mostly up to 58.5 µM
Chain of Androgen receptor (Homo sapiens) (P10275 whole entry, looked up): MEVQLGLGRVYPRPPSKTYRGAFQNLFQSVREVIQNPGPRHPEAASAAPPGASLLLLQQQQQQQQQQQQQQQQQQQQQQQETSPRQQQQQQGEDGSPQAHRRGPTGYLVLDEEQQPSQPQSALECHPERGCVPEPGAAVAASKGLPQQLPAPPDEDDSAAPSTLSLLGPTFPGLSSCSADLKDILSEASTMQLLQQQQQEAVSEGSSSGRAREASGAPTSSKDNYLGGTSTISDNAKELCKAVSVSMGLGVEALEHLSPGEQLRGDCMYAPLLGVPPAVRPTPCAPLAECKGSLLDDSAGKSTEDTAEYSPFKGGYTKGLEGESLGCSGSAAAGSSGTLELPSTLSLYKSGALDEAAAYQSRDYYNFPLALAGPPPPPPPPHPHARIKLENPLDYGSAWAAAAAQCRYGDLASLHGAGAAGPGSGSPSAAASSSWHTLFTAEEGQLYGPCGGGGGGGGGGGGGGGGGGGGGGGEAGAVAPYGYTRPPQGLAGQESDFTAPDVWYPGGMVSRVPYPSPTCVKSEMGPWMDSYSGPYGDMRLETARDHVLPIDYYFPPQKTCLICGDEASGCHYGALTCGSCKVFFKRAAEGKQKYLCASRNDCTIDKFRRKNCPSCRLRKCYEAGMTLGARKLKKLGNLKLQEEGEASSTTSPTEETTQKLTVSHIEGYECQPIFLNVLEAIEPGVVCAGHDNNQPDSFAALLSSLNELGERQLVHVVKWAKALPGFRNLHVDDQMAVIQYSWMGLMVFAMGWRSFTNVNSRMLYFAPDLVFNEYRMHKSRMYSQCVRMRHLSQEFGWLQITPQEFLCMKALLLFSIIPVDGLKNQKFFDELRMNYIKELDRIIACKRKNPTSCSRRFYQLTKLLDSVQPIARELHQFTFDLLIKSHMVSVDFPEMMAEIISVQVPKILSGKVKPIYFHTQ
Summary of the method: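 In this cell-based reporter screen, compounds were tested in concentration series against R1881-activated HEK293 cells expressing beta-lactamase under UAS control; after 16 h at 37C, FRET substrate was added and fluorescence read 2 h later.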

[17] = target: Androgen receptor (Homo sapiens) (UniProt P10275); assay: qHTS assay to identify small molecule agonists of the androgen receptor (AR) signaling pathway (AID 743036; active = well fitted activation curve with a large enough effect in the signal ratio in the repeat runs, with a control signal flat, not every such curve was filed as active; the % refers to the signal ratio); details: HEK293 AR-UAS-bla GripTite, beta-lactamase FRET ratio, 16 h; series mostly up to 62.4 µM
Summary of the method: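 HEK293 cells stably carrying a UAS-driven beta-lactamase reporter (GeneBLAzer AR-UAS-bla-GripTite) were plated at 2,000 cells/well, rested 4 h at 37C, then exposed to compounds in DMSO for 16 h. LiveBLAzer B/G FRET substrate was added for 2 h at room temperature; fluorescence read.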

[18] = target: Androgen receptor (Homo sapiens) (UniProt P10275); assay: qHTS assay to identify small molecule agonists of the androgen receptor (AR) signaling pathway using the MDA cell line (AID 743040; note: nearly all actives have a fitted effect of over 20% in size); details: MDA-kb2 AR-luc cells, MMTV luciferase, 16 h, stronger effect = higher value; series mostly up to 70.3 µM
Summary of the method: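 Luciferase read-out, ONE-Glo, 30 min RT. Cells: MDA-kb2 AR-luc, MMTV promoter with AR and GR response elements. Compound exposure 16 h, 37C, 0% CO2, after 5 h pre-incubation. qHTS agonist mode.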

[19] = target: Androgen receptor (Homo sapiens) (UniProt P10275); assay: qHTS assay to identify small molecule antagonists of the androgen receptor (AR) signaling pathway using the MDA cell line (AID 743042; note: nearly all actives have a fitted effect of over 55% in size); details: MDA-kb2 AR-luc, MMTV luciferase, R1881 antagonist, 16 h; series mostly up to 70.3 µM
Summary of the method: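 MDA-kb2 breast carcinoma cells carrying MMTV-luciferase (AR/GR responsive) were co-treated with compounds and the agonist R1881 for 16 h at 37C. Inhibition read as ONE-Glo luminescence; CellTiter-Fluor fluorescence measured in parallel for cytotoxicity.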
% is set by controls: 0 for no effect and ±100 for the full control effect.

CCOCCOCCOC(C)=O
inactive: outcome [1] | outcome [2] | outcome [3] | outcome [4] | outcome [5] | outcome [6] | outcome [7] | Potency [8] | outcome [9] | Potency [10] | Potency [11] | Potency [12] | outcome [13]

CC(C)(C)NCC(O)COc1cccc2c1CCC(=O)N2 (stereo unspecified)
inactive: fluorescence, % of fluorescein [1] 0.0295% [at 18.6 µM] | fluorescence, % of fluorescent control [2] 0.183% [at 18.6 µM] | activity change [3] -0.0136% [at 18.6 µM] | fluorescence, % of fluorescent control [4] -0.0457% [at 18.6 µM] | fluorescence, % of Rose Bengal [5] -0.307% [at 18.6 µM] | fluorescence, % of fluorescent control [6] -0.0069% [at 18.6 µM] | fluorescence, % of fluorescent control [7] 0.113% [at 18.6 µM] | outcome [9] | outcome [14] | Potency [11] | outcome [15] | outcome [16] | outcome [17] | outcome [18] | outcome [13] | outcome [19]

CCCCN1C(=O)c2ccccc2C1=O
inactive: outcome [1] | outcome [2] | outcome [3] | outcome [4] | outcome [5] | outcome [6] | outcome [7] | Potency [8] | outcome [9] | Potency [10] | Potency [11] | Potency [12] | outcome [15] | outcome [13]

C/C=C/C(=O)CCCC
inactive: outcome [1] | outcome [2] | outcome [3] | outcome [4] | outcome [5] | outcome [6] | outcome [7] | outcome [14] | Potency [10] | Potency [11] | Potency [12] | outcome [15] | outcome [13]

COC(=O)c1ccc(C(=O)O)cc1
inactive: outcome [1] | outcome [2] | outcome [3] | outcome [4] | outcome [5] | outcome [6] | outcome [7] | Potency [8] | outcome [9] | outcome [14] | Potency [11] | Potency [12] | outcome [15] | outcome [13]

Cc1nc2ccc(Cl)cc2[nH]1
inactive: outcome [1] | outcome [2] | outcome [3] | outcome [4] | outcome [5] | outcome [6] | outcome [7] | Potency [8] | outcome [9] | outcome [14] | Potency [10] | Potency [12] | outcome [15] | outcome [13]

CC1(C)C(=O)C(C)(C)C1=O
inactive: outcome [1] | outcome [2] | outcome [3] | outcome [4] | outcome [5] | outcome [6] | outcome [7] | Potency [10] | Potency [12] | outcome [16] | outcome [17] | outcome [18] | outcome [13] | outcome [19]

CCCCC(CC)CCC(CC(C)C)OS(=O)(=O)O (stereo unspecified)
inactive: outcome [1] | outcome [2] | outcome [3] | outcome [4] | outcome [5] | outcome [6] | outcome [7] | outcome [14] | Potency [10] | Potency [11] | Potency [12] | outcome [15] | outcome [13]

CC(C)OCCO
inactive: outcome [1] | outcome [2] | outcome [3] | outcome [4] | outcome [5] | outcome [6] | outcome [7] | Potency [8] | outcome [9] | outcome [14] | Potency [10] | Potency [12] | outcome [13]

CCCC(=O)OC
inactive: outcome [1] | outcome [2] | outcome [3] | outcome [4] | outcome [5] | outcome [6] | outcome [7] | Potency [11] | Potency [12] | outcome [15] | outcome [13]

C=CCOC(=O)CCCCCCCC
inactive: outcome [1] | outcome [2] | outcome [3] | outcome [4] | outcome [5] | outcome [6] | outcome [7] | outcome [14] | Potency [10] | Potency [12] | outcome [13]
